# Hits are enriched below; roughly 6.7% of the tested compounds scored in any of these assays.
# C diff growth: inhibitors of Clostridium difficile growth; growth activity, negative = inhibition, % at 16 µg/mL (by protocol); Clostridium difficile clinical isolate growth, OD600, 24 h; hits give low values; 86,000 tested, 0.25% active;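 active = mean growth activity at or below -80% and every replicate also at or below -80%; inconclusive = mean at or below -80% but some replicate above -80%; inactive = mean growth activity above -80%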;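 also: 0% = DMSO wells and -100% = levofloxacin 16 µg/mL wells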
# T cruzi growth-1: T. cruzi proliferation inhibition; T. cruzi beta-gal in NIH3T3, GalScreen luminescence, 90 h; inhibition, % at 8.34 µM; 77,000 tested, 5.9% active; AID 624255;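 active = mean inhibition above about 93%, with at least 55% of replicates each passing it, limit read from the data, passing the limit was not always enough; inconclusive = only one of those two conditions holds; inactive = neither condition holds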
# Pf Dd2 inh: blocks growth of Plasmodium falciparum Dd2 parasites; activity change, % at 10 µM; P. falciparum Dd2 growth, SYBR Green, 72 h; hits give low values; 94,000 tested, 2.3% active; in the data active = activity change below about -80%; inconclusive = no clear call, values can overlap the other calls
# T cruzi growth-2: Trypanosoma cruzi proliferation inhibition; 5,600 tested, 72% active; T. cruzi beta-gal in NIH3T3, GalScreen luminescence, 90 h; shares compounds with T cruzi growth-1; AID 651739; inhibition, % at 8.35 µM;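 active = mean replicate inhibition above about 95% and at least 55% of replicates individually reaching it, limit read from the data; inconclusive = only one of the two criteria is met; inactive = neither criterion is met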
# T cruzi growth-3: blocks T. cruzi growth in NIH3T3 host cells | T. cruzi beta-gal in NIH3T3, GalScreen luminescence, 90 h | inhibition, % at 2.09 µM | shares compounds with T cruzi growth-1 | AID 651740 | 5,600 tested, 21% active;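 active = mean inhibition above about 95%, with at least 55% of replicates also reaching it, limit read from the data; inconclusive = meets just one of the two conditions; inactive = meets neither condition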;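 also: plate controls were neutral control median for no effect and positive control median for full effect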
# 3T3 cytotox: NIH/3T3 (mouse) viability loss; shares compounds with T cruzi growth-1; NIH/3T3 viability, CellTiter-Glo ATP luminescence, 90 h; cytotoxicity (signal decrease), % at 8.35 µM; 5,600 tested, 14% active;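 active = mean signal decrease across replicates above about 35% based on untreated-well scatter, with enough replicates individually passing, limit read from the data; inconclusive = no rule stated though some were filed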;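 also: 0% = median of neutral control wells and 100% = median of positive control wells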
# NIH3T3 tox 2: kills mouse NIH/3T3 fibroblasts; 5,600 tested, 56% active; inhibition, % at 24.9 µM; shares compounds with T cruzi growth-1; NIH/3T3 viability, CellTiter-Glo ATP luminescence, 90 h;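 active = mean loss of cell viability signal at or above a set limit, and enough replicates individually reaching it; inconclusive = meets only the mean limit or only the replicate share; inactive = meets neither condition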;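 also: 0% = median of neutral control wells and 100% = median of positive control wells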
# * = called active by the depositor; ? = inconclusive; . = no result given.
SMILES,C diff growth,T cruzi growth-1,Pf Dd2 inh,T cruzi growth-2,T cruzi growth-3,3T3 cytotox,NIH3T3 tox 2
CC(=O)N1CCCCN2[C@H](CO)[C@@H](c3ccc(-c4cccc(C)c4)cc3)[C@H]2C1,-12.1,-7.1,24.8,.,.,.,.
CCCN(C)C[C@@H]1Oc2cc(-c3ccc(F)cc3)ccc2S(=O)(=O)N([C@H](C)CO)C[C@@H]1C,8.4,.,3.4,.,.,.,.
Cc1noc(C)c1NC(=O)Nc1ccc2c(c1)C(=O)N(C)[C@H]1CC[C@H](CC(=O)N[C@H]3CCN(Cc4ccccc4)C3)O[C@H]1CO2,-1.1,106.0*,-71.6,-19.5,-17.9,6.3,2.1
Cc1noc(C)c1S(=O)(=O)N(C)C[C@H]1OCCCC[C@H](C)Oc2ccc(NS(=O)(=O)c3ccc(F)cc3)cc2C(=O)N([C@H](C)CO)C[C@@H]1C,-12.2,94.2,-59.5,.,.,.,.
CCc1cnc(N2[C@H](C#N)[C@H](c3ccc(-c4cccc(F)c4)cc3)[C@@H]2CO)s1,-43.0,101.8*,-34.4,98.0*,107.8*,-1.4,24.9
CCc1cnc(N2[C@H](C#N)[C@@H](c3ccccc3)[C@@H]2CO)s1,0.7,36.3,14.2,.,.,.,.
C[C@H]1CN([C@@H](C)CO)C(=O)c2cccc(NC(=O)CCCCCC(=O)Nc3ccccc3N)c2O[C@@H]1CN(C)C,-2.5,.,-66.7,.,.,.,.
Cc1ccccc1-c1ccc([C@H]2[C@H]3CN(S(C)(=O)=O)CCCCN3[C@H]2CO)cc1,-6.2,22.4,-19.9,.,.,.,.
C[C@@H]1CCc2cnnn2COC[C@@H](Cc2ccccc2)NC1=O,0.5,.,.,.,.,.,.
C[C@@H]1CN([C@@H](C)CO)S(=O)(=O)c2ccc(C#CC3CCCC3)cc2O[C@H]1CN(C)C(=O)Cc1ccncc1,-14.7,112.8*,-86.1*,99.2*,47.3,21.3,71.6*

# Compound activity as filed in PubChem BioAssay.
